# Measured values taken from PubChem BioAssay (NCI).
# Compounds without any hit were thinned out: in the full panel of roughly 83,000, 20% have a hit.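 Cells were grown in 96-well plates and exposed to the test compound at a single concentration for 48 hours; results are reported as percent growth, with values below 10 considered active.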 Calls of active or inactive are those of the source.
# Test system: HL-60(TB) leukemia
# Assay: NCI-60 one-dose screen, 48 h (100 = growth as untreated, 0 = no growth, -100 = all killed)
# Conditions: 10 µM unless noted
row,SMILES,growth
1,COc1ccc(C2OC(c3cc(-c4cc5ccccc5o4)nn3-c3ccccc3)=NN2C(C)=O)cc1 (stereo not given),84.3% (inactive)
2,COc1cc(CCNc2nc3cc(N)cc(N)c3nc2-c2ccccc2)cc(OC)c1,-66.1% (active)
3,Nc1nc(N)c2cc(CNc3ccc(C(=O)NC(CC(=O)O)C(=O)O)cc3)ccc2n1 (stereo not given),19.4% (inactive)
4,CC(C)n1c(NCCc2ccc(O)c(O)c2)nc2c1c(=O)n(C)c(=O)n2C,99.3% (inactive)
5,Cn1ncc(Cl)c1-c1cc(C(=O)N[C@H](CN)Cc2ccc(F)c(F)c2)oc1Cl,-35.6% (active)
6,CCCSc1nc(N)nc2nc[nH]c12,74.6% (inactive)
7,CC(C)n1nc(C#Cc2cccc3cc(-c4cccc(C(F)(F)F)c4)ncc23)c2c(N)ncnc21,57.1% (inactive)
8,c1ccc(/C(=N\Nc2ccc3ccccc3n2)c2ccccn2)cc1,-29.8% (active)
9,CN1CCN(c2ccc3nc(-c4cc(C(C)(C)C)c(O)c(C(C)(C)C)c4)[nH]c3c2)CC1,68.6% (inactive)
10,COC(=O)c1ccc2c(c1)nc(-c1ccc(O)c(OC)c1)n2-c1cc(C(C)(C)C)[nH]n1,103% (inactive)
11,CCCCCCC(C)N(CC(C)(C)O)C(=O)c1ccc([N+](=O)[O-])cc1 (stereo not given),95.7% (inactive)
12,COc1cc2c(cc1-c1c(C)noc1C)ncc1nc(-c3ccccn3)n([C@H](C)COC(F)F)c12,33.6% (inactive)
13,Fc1cccc(F)c1C#Cc1ccc2cccnc2c1,74.6% (inactive)
14,Cc1ccc(S(=O)(=O)NC(=O)NCCSSCCNC(=O)NS(=O)(=O)c2ccc(C)cc2)cc1,102% (inactive)
15,Cc1cc(C)c(C(=O)c2cccs2)c(C)c1,98.3% (inactive)
16,COc1ccc(-c2nn(-c3ccc(NC(=O)c4cc(Cl)cc(Cl)c4)cc3)cc2-c2ccncc2)cc1Cl,20.3% (inactive)
17,O=C(Nc1cccc(C(F)(F)F)c1)Oc1ccc(Cl)c2cccnc12,-10.6% (active)
18,CCN(CC)CCOc1ccc(C2=C(c3ccccc3)CCc3cc(OC)ccc32)cc1,-54.4% (active)
19,COc1cc2cc(CN3CCN(c4nccc(-c5ccc6ccccc6c5)n4)CC3)c(=O)[nH]c2cc1OC,9.75% (active)
20,O=C(CC(CC(=O)c1ccccc1)c1ccccc1O)c1ccccc1,96.8% (inactive)

row,SMILES,growth
1,CC(C)C(C#N)(C(C)C)C(C)C,109% (inactive)
2,CC(C)[C@]12O[C@H]1[C@@H]1O[C@]13[C@]1(O[C@H]1C[C@H]1C4=C(CC[C@@]13C)C(=O)OC4)[C@@H]2OC(=O)CN(C)C,-24.3% (active)
3,C=CCc1cc(OC)c(OC)c(OC)c1,78.7% (inactive)
4,O=c1ccn(C2CC(O)C(COC(c3ccccc3)(c3ccccc3)c3ccccc3)O2)c(=O)[nH]1 (stereo not given),10.1% [100 µM] (inactive)
5,O=[N+]([O-])c1ccc(-c2nc(-c3ccccc3)c(-c3ccccc3)n2-c2ccccc2)cc1,-16.4% (active)
6,Cc1c([C@H](C(Cl)Cl)[C@H](O)[C@H]2C[C@H](C)C(=O)O2)ccc2c1C(=O)[C@H]1[C@H]2C[C@@H](Br)[C@@]23O[C@@H](CO[C@H]2O)CC13C (stereo not given in full),-16.4% (active)
7,Cc1c(C(N)=O)sc2ncn(Cc3ccccc3)c(=O)c12,118% (inactive)
8,CC(C)(Sc1cc(C(C)(C)C)c(OC(=O)CCCC(=O)O)c(C(C)(C)C)c1)Sc1cc(C(C)(C)C)c(OC(=O)CCCC(=O)O)c(C(C)(C)C)c1,-22.6% (active)
9,C=CCn1c(C)nc2ccc(Nc3nc(Nc4ccc5nc(C)n(CC=C)c5c4)c4ccccc4n3)cc21,-63.2% (active)
10,CN1CCN(C(=O)OCc2nc3c(N4CCOCC4)nc(-c4ccccc4)nc3n2C)CC1,-32.5% (active)
11,CCOC(=O)c1c(C(F)(F)F)n([O-])c2ccc(OC)cc2[n+]1=O,-9.6% (active)
12,Fc1ccc(-c2cnc3nonc3n2)c(F)c1,7.84% (active)
13,FC(F)(F)c1cccc(CNC2CCN(CCc3ccccc3)CC2)c1,46.2% (inactive)
14,COc1cc(NC(C)CCCN)c2nc(C)ccc2c1OC (stereo not given),-12.2% (active)
15,O=C1c2ccccc2-c2c1c1cccnc1c(=O)n2C[C@H](O)CO,48.8% (inactive)
16,COc1cc(C(C)c2ccc3c(ccn3C)c2)cc(OC)c1OC (stereo not given),-12.1% (active)
17,Fc1ccc(C2CC(c3cccc(Nc4ccncc4)c3)=NN2c2ccc(Cl)cc2)cc1 (stereo not given),17.2% (inactive)
18,CCCCC#Cc1c(I)n(C)c(=O)[nH]c1=O,-10.8% (active)
19,NC(=O)c1c(NC(=O)c2ccc(Cl)cc2)sc2c1CCC(=O)C2,48.6% (inactive)
20,C[C@@H](Oc1cc(-c2cnn(C3CCNCC3)c2)cnc1N)c1c(Cl)ccc(F)c1Cl,-59.4% (active)
